Compound activity (PubChem BioAssay)
GLP1R inv ag = GLP-1 receptor (human) inverse agonism; HEK293 GLP-1R CRE-luciferase, luminescence, 24 h; GLP-1R form is constitutively active; Potency, µM (titrated, usually from 38.3 µM), for the others: top-dose activity change, negative = inhibition, hits mostly inhibitors; 410,000 compounds, 1.6% hits; note: potency is the fitted concentration of half-maximal effect; % is set by controls: 0 for no effect and ±100 for the full control effect; nearly all actives have a fitted effect of over 55% in size
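Inverse agonism was detected as reduced cAMP-driven luciferase luminescence after 24 h compound treatment. The cells were HEK293 clones expressing constitutively active human GLP-1R with the reporter. Reporter-only and GPR119 cell lines served as counterscreen controls.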
HEK293 tox = cytotoxicity counter-screen for GLP-1 receptor inverse agonists. HEK293 cAMP-luciferase reporter cells, luminescence, 24 h. Potency, µM (doses to about 38.3 µM), for inactives: at the top dose activity change, negative = inhibition, actives largely listed as inhibitors. 410,000 compounds, 0.13% hits. AID 624418;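 note: loss of luciferase light is scored as toxicity; potency is the fitted concentration of half-maximal effect; % is set by controls: 0 for no effect and ±100 for the full control effect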
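Quantitative HTS format, 1536 wells, 200 cells/uL seeded. Compounds: 23 nL, 24 h, 37 °C. Detection: luciferase reagent, luminescence at 12 min RT; decreased signal taken as cytotoxic.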
mIDH1 inhibitor = human IDH1 R132H inhibition | O75874 | IDH1-R132H enzyme, NADPH consumption, diaphorase/resazurin fluorescence | Potency, µM (doses to about 76.6 µM), without a hit: at the top dose activity change, negative = inhibition, hits mostly inhibitors | 390,000 compounds, 0.093% hits | AID 602179; note: potency is the fitted concentration of half-maximal effect; % is set by controls: 0 for no effect and ±100 for the full control effect; nearly all actives have a fitted effect of over 65% in size
Target sequence (O75874 whole entry R132H, stated change not applied): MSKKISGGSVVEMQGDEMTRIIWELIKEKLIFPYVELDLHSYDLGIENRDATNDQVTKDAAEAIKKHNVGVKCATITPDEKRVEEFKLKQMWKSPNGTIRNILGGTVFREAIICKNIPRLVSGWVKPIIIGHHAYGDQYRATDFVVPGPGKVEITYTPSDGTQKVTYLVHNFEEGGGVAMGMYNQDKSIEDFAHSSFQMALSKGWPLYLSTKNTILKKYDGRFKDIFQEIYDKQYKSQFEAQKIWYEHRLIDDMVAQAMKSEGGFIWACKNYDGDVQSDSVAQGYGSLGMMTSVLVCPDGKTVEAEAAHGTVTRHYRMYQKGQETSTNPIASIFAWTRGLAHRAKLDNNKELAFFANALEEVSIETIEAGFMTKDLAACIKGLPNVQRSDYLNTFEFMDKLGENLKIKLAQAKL
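IDH1-R132H (0.5 ug/mL) preincubated 30 min with compound, then NADPH (0.016 mM) and alpha-KG (2 mM) added; 80 min at RT, pH 7.5. Remaining NADPH coupled via diaphorase/resazurin to fluorescence (540/590 nm); concentration-response curves normalized to no-enzyme control.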
PTHR1 ag = activates the human parathyroid hormone receptor PTHR1; Potency, µM (series often up to 115 µM), without a hit: top-dose activation, most hits filed as activators; 410,000 compounds, 0.075% hits; HEK293 GP2 PTHR1 cells, GloSensor cAMP luminescence, 1 h; AID 743266; note: potency is the fitted concentration of half-maximal effect; nearly all actives have a fitted effect of over 55% in size
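HEK-293-derived GP2 cells expressing PTHR1 and a GloSensor cAMP reporter, 3,000/well, plated overnight, given luciferin plus IBMX (each 0.5 mM as added) for 1 h at 37 °C, then compound for 1 h at 37 °C. Luminescence was read after 15 min at room temperature.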
LDHA block = inhibitors of human lactate dehydrogenase A | P00338 | purified LDHA, NADH/diaphorase-resazurin fluorescence; hits give low values | activity change, % (values are at about 110 or 230 µM) | 480,000 compounds, 0.15% hits | AID 1347041; in the data active = activity change below about -30%; inconclusive = mostly about -25% to -30%;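 note: plate controls were DMSO wells for no effect and wells without enzyme for full effect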
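Enzyme activity of human lactate dehydrogenase 5 (2 nM; 0.06 mM NADH, 0.2 mM pyruvate, 5 min, RT) is measured via a resazurin/diaphorase fluorescence readout of residual NADH.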
GLP-1R agonist = GLP-1 receptor (human) agonism; P43220; HEK293 GLP-1R CRE-luciferase, luminescence, 4-6 h; cells express a hypersensitive GLP-1R form; Potency, µM (doses to about 45.6 µM), inactives show top-dose activation, hits mostly activators; 380,000 compounds, 0.007% hits; AID 624172; note: potency is the fitted concentration of half-maximal effect; % of control where 0% means no effect
The depositor's hits bear a star; i = inactive; ? = inconclusive; · = no result given; [ ] = remark or other dose. Rows were chosen to be rich in hits. Some 1.7% of all compounds tested hit in one or more screens of this group. Unless noted, calls come from the whole dose curve; as a rule, active = well fitted curve in the direction sought with a large enough effect; inconclusive = small, poorly fitted or top-dose-only effect, or another doubt; inactive = no such curve, though single readings can be large; an effect the other way counts as inactive or inconclusive.

SMILES	GLP1R inv ag	HEK293 tox	mIDH1 inhibitor	PTHR1 ag	LDHA block	GLP-1R agonist
Cc1ccccc1-n1nnnc1SC(C)C(=O)Nc1ccc(N2CCN(C)CC2)cc1 (stereo unspecified)	?	-26.0%	-4.5%	i	1.9	-1.0%
Nc1nc(N2CCN(Cc3ccc(Cl)cc3Cl)CC2)c2[nH]cnc2n1	·	·	·	·	-6.2	·
Cc1ccc(OCc2nnc(SCC(=O)c3ccccc3)n2-c2ccccc2)cc1	-14.6%	-24.9%	10.0%	-5.4%	4.1	6.7%
Fc1cccc(-c2nc3cc(Cl)ccc3o2)c1	·	·	·	·	-0.4	·
O=S1(=O)c2ccc(Br)cc2OC(COCc2ccccc2)CN1Cc1ccccc1 (stereo unspecified)	10µM*	-6.2%	0.1%	-1.5%	-6.7	10.6%
Oc1[nH]c2ccccc2c1N=NC(=S)NCC1CCCO1 (stereo unspecified)	1.8%	?	2.1%	-15.8%	3.0	11.5%
COc1ccc(-c2cc(NC=O)c3ncc(-c4ccc(OC)c(OC)c4)n3c2)c(OC)c1	-52.7%	?	·	3.4%	1.9	2.51µM*
C=C=Cn1c(C2CC(=O)N(c3ccc(C)c(C)c3)C2)nc2ccccc21 (stereo unspecified)	·	·	·	·	3.3	·
O=C1Cc2cc(C(=O)CSc3nnc(-c4ccc(O)cc4)o3)c(Cl)cc2N1	·	·	·	·	1.1	·
O=C(CSc1nc2ccc(NC(=O)CSc3nnnn3-c3ccccc3)cc2s1)Nc1ccccc1	?	10µM*	3.3%	i	-8.6	1.9%
CC(=O)N1CCCN(Cc2cn(-c3ccc(C)cc3)nc2-c2cccc(C)c2)CC1	10µM*	-15.1%	12.8%	-1.2%	-3.6	24.0%
COCc1ccc(C(=O)NC2CCCc3c2cnn3-c2cc(C)cc(C)c2)s1 (stereo unspecified)	7.08µM*	-17.8%	0.0%	-34.7%	-0.6	6.0%
Cc1cc(C)nc(S/C=C/C(=O)c2ccccc2F)n1	?	3.55µM*	5.8%	-89.4%	-1.5	2.5%
COc1ccc(C)cc1NC(=O)C1CCN(C(=O)c2ccc(C(C)(C)C)cc2)CC1	8.91µM*	-19.3%	-6.2%	-16.9%	-2.9	23.4%
CCCCN=C1NN=C(c2ccc3c(c2)OCCO3)CS1	8.91µM*	-23.4%	-2.7%	-40.6%	-1.6	9.7%
CN=C1c2cc3cc(OC)ccc3n2CCN1Cc1ccccc1	5.01µM*	-15.0%	7.1%	i	0.5	9.7%
Fc1ccc(Nc2nc(SCc3cccc(F)c3)nc3ccccc23)cc1	?	-14.8%	3.7%	-31.1%	-2.5	·
COc1cc(SC)ccc1C(=O)Nc1ccc(OCC(=O)N2CCOCC2)cc1	-23.3%	9.2%	4.9%	-59.0%	-6.4	4.6%
CC1C=CC(C)C(C(=O)c2ccccc2)C1C(=O)c1ccccc1 (stereo unspecified)	12.6µM*	6.6%	1.9%	-17.1%	-1.5	5.7%
CCCOc1ccc(CN(C(=O)c2cc(=O)c3cc(Cl)ccc3o2)C2CCS(=O)(=O)C2)cc1 (stereo unspecified)	·	·	·	·	-3.4	·
CCOC(=O)C(=O)NNc1ccc(F)cc1	0.891µM*	-27.6%	1.3%	i	9.4	-4.2%
COCCNC(=S)N/N=C(\C)c1cccc([N+](=O)[O-])c1	?	?	-4.0%	-11.8%	-4.1	12.7%
CCC1=C(c2ccc(C)cc2)S(=O)(=O)N=C1N1CCC(C(=O)Nc2ccc(OC)cc2OC)CC1	·	·	·	·	2.4	·
O=[N+]([O-])c1ccc(S(=O)(=O)c2ccccc2)nc1	?	-18.8%	2.1%	-58.7%	6.2	-7.1%
Cc1cc(Nc2cccc(Cl)c2)nc2ccc(NC(=O)Cc3c(F)cccc3Cl)cc12	?	-12.1%	-0.9%	i	-15.4	-3.5%
SMILES	GLP1R inv ag	HEK293 tox	mIDH1 inhibitor	PTHR1 ag	LDHA block	GLP-1R agonist
OCCN(CCO)c1nc2ccccc2[nH]1	-7.6%	-6.6%	0.9%	?	-8.4	4.2%
O=C(CSc1nc2ccccc2s1)Nc1cccc(C(F)(F)F)c1	·	·	·	·	-30.0*	·
CCc1nn(CCCC(=O)N2CCN(c3cccc(C)c3C)CC2)c(=O)c2cc3occc3n12	11.2µM*	-4.7%	2.6%	-95.3%	-0.3	24.4%
c1ccc(-c2cn3c4ccccc4nc3n2CCN2CCCCC2)cc1	·	·	·	·	9.9	·
CCOc1c(Cl)cc(C(=O)Nc2ccccc2-c2ccccc2)cc1Cl	8.91µM*	38.1%	3.2%	-12.6%	3.1	-5.5%
O=C(c1ccc(S(=O)(=O)Cc2cc(F)ccc2F)c([N+](=O)[O-])c1)N1CCCCC1	?	?	1.5%	i	-13.3	-32.4%
O=[N+]([O-])c1ccc(N/N=C/c2ccc(/C=N/Nc3ccc([N+](=O)[O-])cc3)cc2)cc1	·	·	·	·	-8.3	·
O=C(c1ccc(F)cc1)C(CCCCCC(CN1CCOCC1)C(=O)c1ccc(F)cc1)CN1CCOCC1 (stereo unspecified)	10µM*	-15.3%	2.1%	-2.4%[57.5 µM]	-0.8	-1.4%
CCc1nc2ccccc2n1CCc1ccccc1	?	-5.1%	14.5%	i	-12.8	41.6%
O=C(NC(=S)Nc1nc2ccccc2s1)c1cccs1	0.9%	2.51µM*	-4.2%	-54.6%	-5.3	-5.1%
COCCOc1ccc(C(=O)/C=C/c2ccc(OC)c(O)c2)cc1	·	·	·	·	7.5	·
CN(CC(=O)Nc1cccc(F)c1)CC(=O)Nc1cccc(S(=O)(=O)N2CCCCC2)c1	7.94µM*	-24.0%	-1.2%	-32.8%	-6.7	-1.4%
Cc1cccc(-n2c(CCc3ccccc3)nnc2SCC(=O)c2ccccc2)c1	5.01µM*	?	3.1%	-13.9%	-1.8	-2.2%
O=C(N/N=C/c1cccs1)c1cc(-c2ccccc2)nc2ccccc12	·	·	·	·	-3.2	·
COC(=O)c1ccc(CCc2cc(O)ccc2O)cc1	?	10µM*	3.3%	-32.8%	40.1	-1.7%
CCOC(=O)C(=NC(C)CC)NNc1ccc(Br)cc1 (stereo unspecified)	2.51µM*	-11.2%	-6.7%	-18.0%	3.1	16.2%
CCc1ccc(CSc2nccn2-c2ccccc2)cc1	6.31µM*	0.0%	3.8%	-4.2%[57.5 µM]	-6.0	15.2%
COc1ccccc1N1CCN(CCNC(=O)Nc2cccc(C)c2C)CC1	3.16µM*	-13.7%	2.8%	-11.4%	-3.1	-7.8%
Cc1ccc(Cn2nnnc2CN2CCC(c3nc4ccc(Cl)cc4[nH]3)CC2)cc1	11.2µM*	15.5%	-2.2%	-17.6%	1.4	-12.8%
